Experimental data reported in the OligoGym collection.
Note: reference of the scale not given here.

These sequences were tested against C17orf89 (assay: pooled miR-30 sensor sort-seq; sequence = guide strand). Details: shRNA.
In the case of TACGCCGCGGCCTCGGCCCCGC, the sensor-assay potency score (higher = more potent) is reported as -1.68. In the case of AAGTCCTTACTCAGGCGGCCGC, the sensor-assay potency score (higher = more potent) is reported as -1.52. Work on TCTTCTTGGCCGCAGCGGCGAA yielded a sensor-assay potency score (higher = more potent) of -1.65. TCCCGCGCGCAGAAGTCCTTAC was tested, and the sensor-assay potency score (higher = more potent) was -1.42. With TCGCACGCGGCCCCACACCGCT the sensor-assay potency score (higher = more potent) was -1.58. With CAGAAGTCCTTACTCAGGCGGC the sensor-assay potency score (higher = more potent) was -1.6. Work on AGGCCTGCACGCACCTGCCGTA yielded a sensor-assay potency score (higher = more potent) of -1.48. With TCGAACTCCCGCGCGCAGAAGT the sensor-assay potency score (higher = more potent) was -1.83. With TTGGCCGCAGCGGCGAAGCAGC the sensor-assay potency score (higher = more potent) was -1.67. For TTACTCAGGCGGCCGCCCGGGG, the sensor-assay potency score (higher = more potent) was -1.34. For AGGGCCTCGAACTCCCGCGCGC, the sensor-assay potency score (higher = more potent) was -1.88. TTCTTGGCCGCAGCGGCGAAGC gave a sensor-assay potency score (higher = more potent) of -1.54.

The sequences below were run against C18orf34 in the same assay as above. Details: shRNA.
Sequence TTTCATCTCTCTTTTCTCCTGG has a sensor-assay potency score (higher = more potent) of 0.616. With TATTCTTTCTTGATCTCTGTTG the sensor-assay potency score (higher = more potent) was -0.0146. In the case of TAATTCTATAACATCACTCAAA, the sensor-assay potency score (higher = more potent) is reported as -0.981. For TTGAAGTTCCTGATTCTGCTTA, the sensor-assay potency score (higher = more potent) was 0.774. Sequence TTCTTCATTAACTTTTCTGTGT has a sensor-assay potency score (higher = more potent) of 0.0915. TTGTCGAGACTTCTGATTCTTT showed a sensor-assay potency score (higher = more potent) of -0.716. Sequence TTCATCTTCTAGTTGAAGCAGA has a sensor-assay potency score (higher = more potent) of -0.375. Sequence TAGTTTTTTCTGAAGCACCATT has a sensor-assay potency score (higher = more potent) of -0.995. TTTTGTTGACACAAGGTGCTGG gave a sensor-assay potency score (higher = more potent) of 0.854. TACACTGTTATCTGAACTGTGT was tested, and the sensor-assay potency score (higher = more potent) was 0.065. Sequence TTGTCTTACTTTTAGTTGCTTC has a sensor-assay potency score (higher = more potent) of -0.608. In the case of TTTTTTATTGTCTTCCGTCAGT, the sensor-assay potency score (higher = more potent) is reported as -0.408.

What follows are sequences tested against C18orf56 in the same assay as above. Details: shRNA.
In the case of TATTTTGATCATTGCTGCCTTT, the sensor-assay potency score (higher = more potent) is reported as -0.437. For TAGTCCTAACCTCAATCCTGCC, the sensor-assay potency score (higher = more potent) was -1.52. TTAGTCCTAACCTCAATCCTGC showed a sensor-assay potency score (higher = more potent) of -0.842. With TCTAATGCATCCTATATCCAGT the sensor-assay potency score (higher = more potent) was -0.446. TCGGTATTCGGCATGCAGGCGC showed a sensor-assay potency score (higher = more potent) of -0.876. Work on TTAGGGACGTGACTGGCGCGGG yielded a sensor-assay potency score (higher = more potent) of -1.11. Work on TTTAGTCCTAACCTCAATCCTG yielded a sensor-assay potency score (higher = more potent) of -0.687. TTAGTATTTTGATCATTGCTGC gave a sensor-assay potency score (higher = more potent) of -0.0513. With ATGCAGGCGCGCTACAGCCTGA the sensor-assay potency score (higher = more potent) was -1.57. Sequence TATCTCTTCATCTGGGACCTGG has a sensor-assay potency score (higher = more potent) of -0.00491. Work on ACACACAGCAGCGACAGCCGGG yielded a sensor-assay potency score (higher = more potent) of -1. TAGAATTATCTCTTCATCTGGG showed a sensor-assay potency score (higher = more potent) of 0.794.

These sequences were tested against C19orf26 in the same assay as above. Details: shRNA.
With TTGCAGAGGAGCAGGACGCCAG the sensor-assay potency score (higher = more potent) was -1.16. For TCGTGGATGGTGACAATCTTGA, the sensor-assay potency score (higher = more potent) was -1.35. TTGTCCAGGTAGGTGGTGGTGG was tested, and the sensor-assay potency score (higher = more potent) was -0.893.
